# Laboratory results: PMC5540273 (PLoS ONE, 2017)
# “And” between values parts separate entries of the source, which are not always exact repeats. Identical values can stand only once. Like-named read-outs stand apart in the source and are kept apart here.
# How the values were obtained:
# MKNK1 = conditions: concentration: 1 μM, replicates: in singlicate; n = 1
# MKNK2 = conditions: n = 1
# MLCK = system: T1, MLCK; conditions: n = 1
# T1 construct: gene MYLK3
# MLK1 = system: T2, MLK1; conditions: concentration: 1 μM, replicates: in singlicate; n = 1
# T2 construct: gene MAP3K9
# MLK2 = conditions: concentration: 1 μM, replicates: in singlicate; n = 1
# MLK3 = conditions: n = 1
# MRCKA = conditions: n = 1
# MRCKB = system: T3, MRCKB; conditions: n = 1
# T3 construct: gene CDC42BPB
# MST1R = conditions: n = 1
# MST1 = system: T4, MST1; conditions: n = 1
# T4 construct: gene STK4
# MST2 = system: T5, MST2; conditions: n = 1
# T5 construct: gene STK3
# MST3 = system: T6, MST3; conditions: concentration: 1 μM, replicates: in singlicate; n = 1
# T6 construct: gene STK24
# MST4 = conditions: n = 1
# MTOR = conditions: n = 1
# MUSK = conditions: n = 1
# MYLK2 = conditions: n = 1
# MYLK4 = conditions: n = 1
# MYLK = conditions: n = 1
# MYO3A = conditions: n = 1
# MYO3B = conditions: n = 1
# [1] = concentration: 1 μM, replicates: in singlicate
# [2] = concentration: 1 μM,replicates: in singlicate, 1 µM
# 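Note: KINOMEscan kinase panel screen.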
compound,measurement,setting,value
O=C(Nc1n[nH]c2nc(-c3nccs3)c(Br)cc12)C1CCCC1 [SB-742609],%Inh,MKNK1,31%
same,%Inh,MKNK2; [1],31%
same,%Inh,MLCK; [1],39%
same,%Inh,MLK1,9%
same,%Inh,MLK2,12%
same,%Inh,MLK3; [1],0%
same,%Inh,MRCKA; [1],0%
same,%Inh,MRCKB; [1],0%
same,%Inh,MST1R; [1],27%
same,%Inh,MST1; [1],3%
same,%Inh,MST2; [1],0%
same,%Inh,MST3,0%
same,%Inh,MST4; [1],6%
same,%Inh,MTOR; [1],11%
same,%Inh,MUSK; [1],31%
same,%Inh,MYLK2; [1],90%
same,%Inh,MYLK4; [1],27%
same,%Inh,MYLK; [1],0%
same,%Inh,MYO3A; [1],0%
same,%Inh,MYO3B; [1],0%
Cc1cccc(-c2nc(C)cc(Nc3ccncc3)n2)n1 [GSK257997],%Inh,MKNK1,0%
same,%Inh,MKNK2; [1],0%
same,%Inh,MLCK; [1],0%
same,%Inh,MLK1,0%
same,%Inh,MLK2,0%
same,%Inh,MLK3; [1],39%
same,%Inh,MRCKA; [1],34%
same,%Inh,MRCKB; [1],81%
same,%Inh,MST1R; [1],35%
same,%Inh,MST1; [1],8%
same,%Inh,MST2; [1],0%
same,%Inh,MST3,0%
same,%Inh,MST4; [1],0%
same,%Inh,MTOR; [1],13%
same,%Inh,MUSK; [1],0%
same,%Inh,MYLK2; [1],16%
same,%Inh,MYLK4; [1],9%
same,%Inh,MYLK; [1],5%
same,%Inh,MYO3A; [1],6%
same,%Inh,MYO3B; [1],0%
Clc1cc(Cl)cc(Nc2ccnc(Nc3cc(Cl)cc(Cl)c3)n2)c1 [GSK175726],%Inh,MKNK1,5%
same,%Inh,MKNK2; [1],0%
same,%Inh,MLCK; [1],0%
same,%Inh,MLK1,0%
same,%Inh,MLK2,0%
same,%Inh,MLK3; [1],10%
same,%Inh,MRCKA; [1],9%
same,%Inh,MRCKB; [1],6%
same,%Inh,MST1R; [1],14%
same,%Inh,MST1; [1],0%
same,%Inh,MST2; [1],20%
same,%Inh,MST3,9%
same,%Inh,MST4; [1],0%
same,%Inh,MTOR; [1],18%
same,%Inh,MUSK; [1],2%
same,%Inh,MYLK2; [1],11%
same,%Inh,MYLK4; [1],13%
same,%Inh,MYLK; [1],21%
same,%Inh,MYO3A; [1],10%
same,%Inh,MYO3B; [1],3%
O=C(Nc1ccc2c(c1)OCO2)NC1CCN(c2ccnc(Nc3ccc(F)cc3)n2)C1 (stereo not shown) [GSK1379724],%Inh,MKNK1,0%
same,%Inh,MKNK2; [1],3%
same,%Inh,MLCK; [1],0%
same,%Inh,MLK1,0%
same,%Inh,MLK2,0%
same,%Inh,MLK3; [1],2%
same,%Inh,MRCKA; [1],2%
same,%Inh,MRCKB; [1],16%
same,%Inh,MST1R; [1],35%
same,%Inh,MST1; [1],0%
same,%Inh,MST2; [1],0%
same,%Inh,MST3,0%
same,%Inh,MST4; [1],0%
same,%Inh,MTOR; [1],5%
same,%Inh,MUSK; [1],2%
same,%Inh,MYLK2; [1],1%
same,%Inh,MYLK4; [1],0%
same,%Inh,MYLK; [1],0%
same,%Inh,MYO3A; [1],24%
same,%Inh,MYO3B; [1],0%
CSc1nn2c(=O)cc(N3CCOCC3)nc2n1Cc1cccc(C(F)(F)F)c1C [GSK2363608],%Inh,MKNK1,0%
same,%Inh,MKNK2; [2],11% and 6%
same,%Inh,MLCK; [2],0% and 11%
same,%Inh,MLK1,0%
same,%Inh,MLK2,0%
same,%Inh,MLK3; [2],17% and 0%
same,%Inh,MRCKA; [2],23% and 17%
same,%Inh,MRCKB; [2],0% and 5%
same,%Inh,MST1R; [2],35% and 48%
same,%Inh,MST1; [2],11% and 0%
same,%Inh,MST2; [2],9% and 1%
same,%Inh,MST3,0%
same,%Inh,MST4; [2],90.3% and 0%
same,%Inh,MTOR; [2],13% and 28%
same,%Inh,MUSK; [2],12% and 4%
same,%Inh,MYLK2; [2],19% and 0%
same,%Inh,MYLK4; [2],17% and 0%
same,%Inh,MYLK; [2],6% and 0%
same,%Inh,MYO3A; [2],21% and 0%
same,%Inh,MYO3B; [2],0% and 14%
COc1cc(Nc2nccc(N3CCC(NC(=O)Nc4cc(C)ccc4C)C3)n2)cc(OC)c1OC (stereo not shown) [GSK1379762],%Inh,MKNK1,9%
same,%Inh,MKNK2; [1],37%
same,%Inh,MLCK; [1],0%
same,%Inh,MLK1,25%
same,%Inh,MLK2,4%
same,%Inh,MLK3; [1],23%
same,%Inh,MRCKA; [1],0%
same,%Inh,MRCKB; [1],0%
same,%Inh,MST1R; [1],52%
same,%Inh,MST1; [1],13%
same,%Inh,MST2; [1],0%
same,%Inh,MST3,6%
same,%Inh,MST4; [1],0%
same,%Inh,MTOR; [1],10%
same,%Inh,MUSK; [1],25%
same,%Inh,MYLK2; [1],6%
same,%Inh,MYLK4; [1],0%
same,%Inh,MYLK; [1],12%
same,%Inh,MYO3A; [1],2%
same,%Inh,MYO3B; [1],0%
CCCc1ccc(S(=O)(=O)NC2CCN(c3ccnc(Nc4ccc(F)cc4)n3)C2)cc1 (stereo not shown) [GSK1379715],%Inh,MKNK1,0%
same,%Inh,MKNK2; [1],8%
same,%Inh,MLCK; [1],0%
same,%Inh,MLK1,0%
same,%Inh,MLK2,0%
same,%Inh,MLK3; [1],0%
same,%Inh,MRCKA; [1],12%
same,%Inh,MRCKB; [1],0%
same,%Inh,MST1R; [1],7%
same,%Inh,MST1; [1],0%
same,%Inh,MST2; [1],0%
same,%Inh,MST3,0%
same,%Inh,MST4; [1],0%
same,%Inh,MTOR; [1],0%
same,%Inh,MUSK; [1],8%
same,%Inh,MYLK2; [1],0%
same,%Inh,MYLK4; [1],0%
same,%Inh,MYLK; [1],0%
same,%Inh,MYO3A; [1],11%
same,%Inh,MYO3B; [1],0%
COc1ccc(Nc2nccc(-c3cccc(NC(=O)c4cc5cc(F)ccc5[nH]4)c3)n2)cc1 [GSK1229782],%Inh,MKNK1,26%
same,%Inh,MKNK2; [1],0%
same,%Inh,MLCK; [1],9%
same,%Inh,MLK1,5%
same,%Inh,MLK2,20%
same,%Inh,MLK3; [1],34%
same,%Inh,MRCKA; [1],27%
same,%Inh,MRCKB; [1],2%
same,%Inh,MST1R; [1],31%
same,%Inh,MST1; [1],16%
same,%Inh,MST2; [1],24%
same,%Inh,MST3,15%
same,%Inh,MST4; [1],0%
same,%Inh,MTOR; [1],21%
same,%Inh,MUSK; [1],6%
same,%Inh,MYLK2; [1],19%
same,%Inh,MYLK4; [1],11%
same,%Inh,MYLK; [1],31%
same,%Inh,MYO3A; [1],60%
same,%Inh,MYO3B; [1],0%
CN1C(=O)C(Nc2ccc(Cl)c(C(=O)O)c2)=C(c2ccc(Cl)cc2)C1=O [SB-404290],%Inh,MKNK1,0%
same,%Inh,MKNK2; [1],10%
same,%Inh,MLCK; [1],0%
same,%Inh,MLK1,0%
same,%Inh,MLK2,0%
same,%Inh,MLK3; [1],4%
same,%Inh,MRCKA; [1],13%
same,%Inh,MRCKB; [1],0%
same,%Inh,MST1R; [1],19%
same,%Inh,MST1; [1],12%
same,%Inh,MST2; [1],0%
same,%Inh,MST3,0%
same,%Inh,MST4; [1],33%
same,%Inh,MTOR; [1],0%
same,%Inh,MUSK; [1],13%
same,%Inh,MYLK2; [1],0%
same,%Inh,MYLK4; [1],5%
same,%Inh,MYLK; [1],12%
same,%Inh,MYO3A; [1],11%
same,%Inh,MYO3B; [1],31%
Cc1ccccc1-n1cnc2c(N)ncnc21 [SKF-97510],%Inh,MKNK1,0%
same,%Inh,MKNK2; [1],0%
same,%Inh,MLCK; [1],0%
same,%Inh,MLK1,0%
same,%Inh,MLK2,0%
same,%Inh,MLK3; [1],1%
same,%Inh,MRCKA; [1],0%
same,%Inh,MRCKB; [1],0%
same,%Inh,MST1R; [1],0%
same,%Inh,MST1; [1],0%
same,%Inh,MST2; [1],15%
same,%Inh,MST3,18%
same,%Inh,MST4; [1],0%
same,%Inh,MTOR; [1],0%
same,%Inh,MUSK; [1],0%
same,%Inh,MYLK2; [1],0%
same,%Inh,MYLK4; [1],0%
same,%Inh,MYLK; [1],0%
same,%Inh,MYO3A; [1],0%
same,%Inh,MYO3B; [1],42%
Fc1cc(Cl)ccc1Nc1ccnc2cc(-c3ccc(CN4CCCCC4)o3)ccc12 [GW560116],%Inh,MKNK1,0%
same,%Inh,MKNK2; [1],11%
same,%Inh,MLCK; [1],0%
same,%Inh,MLK1,0%
same,%Inh,MLK2,0%
same,%Inh,MLK3; [1],0%
same,%Inh,MRCKA; [1],6%
same,%Inh,MRCKB; [1],3%
same,%Inh,MST1R; [1],16%
same,%Inh,MST1; [1],0%
same,%Inh,MST2; [1],0%
same,%Inh,MST3,15%
same,%Inh,MST4; [1],0%
same,%Inh,MTOR; [1],0%
same,%Inh,MUSK; [1],0%
same,%Inh,MYLK2; [1],27%
same,%Inh,MYLK4; [1],5%
same,%Inh,MYLK; [1],11%
same,%Inh,MYO3A; [1],31%
same,%Inh,MYO3B; [1],0%
